# Laboratory results from paper PMC5540273 (PLoS ONE, 2017).
# Experiments:
# DCAMKL3 = system: T1, DCAMKL3
# T1 construct: gene DCLK3
# DRAK1 = system: T2, DRAK1
# T2 construct: gene STK17A
# DCAMKL2 = system: T3, DCAMKL2
# T3 construct: gene DCLK2
# DMPK2 = system: T4, DMPK2
# T4 construct: gene CDC42BPG
# 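Note: kd values determined as follow-up on hits from a single-replicate KINOMEscan panel screen.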
smiles,measurement,setting,value
CC[C@@H]1CO[C@H](C(=O)Nc2ccccc2)CN1c1cc(-c2ccc3c(N)n[nH]c3c2)nc(NC)n1 [GSK2376236],Kd,DCAMKL3,570 nM
same,Kd,DRAK1,220 nM
Cc1nccc(-c2c(-c3ccc(F)cc3)ncn2CCCN2CCOCC2)n1.Cl [SB-282975],Kd,CSNK1D,75 nM
same,Kd,CSNK1E,460 nM
same,Kd,DAPK2,> 10000 nM
CC(=O)c1c(C)c2cnc(Nc3ccn(C)n3)nc2n(C2CCCC2)c1=O,Kd,DCAMKL2,> 10000 nM
COc1cccc(NC(=O)Nc2ccc(C)c(-c3ccc(C(=O)Nc4ccncc4)cc3)c2)c1 [GSK1398474],Kd,CSF1R,3300 nM
same,Kd,DDR1,270 nM
Cc1ccc(NC(=O)Nc2ccc(Cl)cc2)cc1-c1ccc(C(=O)Nc2ccncc2)cc1 [GSK1398472],Kd,CSF1R,6700 nM
same,Kd,DDR1,73 nM
COc1ccc2cc(-c3nc(-c4ccccc4C(C)C)[nH]c3-c3ccncc3)ccc2c1 [SB-660566],Kd,DDR1,330 nM
CCCCc1nn2ncccc2c1-c1ccnc(NC2CC2)n1 [GW684374],Kd,CSNK1D,480 nM
same,Kd,CSNK1E,2900 nM
CS(=O)(=O)CCNCc1nc(-c2ccc3ncnc(Nc4ccc(OCc5ccccc5)c(Cl)c4)c3c2)cs1.Cl [GW582764],Kd,DDR1,> 10000 nM
CNCc1ccc2nc(NC(=O)c3ccc(C(C)(C)C)cc3)cn2c1,Kd,CSNK1G3,> 10000 nM
Cc1ccc(NC(=O)Nc2ccccc2)cc1-c1ccc(C(=O)Nc2ccncc2)cc1 [GSK1398471],Kd,CSF1R,3300 nM
same,Kd,DDR1,180 nM
Cn1cnc2c(N)ncnc21 [SKF-97623],Kd,DAPK1,> 10000 nM
CC(=O)c1c(C)c2cnc(Nc3ccc(N4CCNCC4)cn3)nc2n(C2CCCC2)c1=O,Kd,CSNK1E,> 10000 nM
same,Kd,DMPK2,> 10000 nM
